High-throughput results (PubChem BioAssay)
SARS PLpro yeast – inhibitors of SARS-CoV papain-like protease in yeast | S. cerevisiae expressing SARS-CoV PLpro, growth rescue | Potency, µM (titrated, usually from 32.9 µM), actives largely listed as activators | hit rate 0.19% among 330,000 | AID 485353; calls by dose curve; further: nearly all actives have a fitted effect of over 55% in size
Marburg entry inh – blocks Marburg virus binding to or entry into cells; hit rate 1.8% among 300,000; Potency, µM (top dose mostly 37.8 µM), most hits filed as inhibitors; Marburg virus pseudotyped entry inhibition, cell reporter; calls by dose curve; tested in HEK293 cells
HCMV inh – inhibitors of human cytomegalovirus. activity change, negative = inhibition, % at 57.5 µM. hit rate 4.5% among 410,000. HFF cells, HCMV-luciferase reporter, 72 h; stronger effect = lower value; in the data active means activity change below about -60%; inconclusive means no clear call, values can overlap the other calls; inactive means above about -39%
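After 16 h attachment at 37C, HFF cells received test compound and HCMV-luciferase (1 PFU/cell); reporter luminescence read 72 h later, data normalized against buffer-only and known inhibitor Salinomycin.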
HCV inhibitor – inhibitors of hepatitis C virus infection; AID 651820; Potency, µM (highest dose often 41.8 µM), actives largely listed as inhibitors; Huh7.5.1 HCVcc-Cre infection, luciferase reporter, 44 h; hit rate 3.4% among 340,000; active means well fitted inhibition curve with a large enough effect; inconclusive means small, poorly fitted or top-dose-only effect, or another doubt; inactive means no such curve, though single readings can be large or run the other way
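Reporter virus HCVcc-Cre (~0.5 moi) infects cells exposed to compound; seeding density 1,000 cells/well with 4 h settling beforehand. Luminescence, 15 sec read, taken 44 h post-infection following a 15 min RT substrate incubation.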
FMDV antiviral – foot and mouth disease virus antiviral activity | FMDV antiviral cell-based qHTS | Potency, µM (highest dose often 57.9 µM), hits mostly inhibitors | AID 1159524 | hit rate 1.2% among 410,000; calls by dose curve; tested in HEK293T cells; further: read-out not given here; nearly all actives have a fitted effect of over 45% in size
LASV entry inh – blocks Lassa virus binding to or entry into cells; Lassa virus pseudotype entry inhibition, cell reporter; Potency, µM (titrated, usually from 37.9 µM), usual class: inhibitors; hit rate 1.2% among 300,000; AID 540256; calls by dose curve; tested in HEK293 cells; further: nearly all actives have a fitted effect of over 50% in size
Of the large screens only hits and unclear results are named; the others gave an inactive call. Compounds with a hit are over-represented: about 8% of the library has one in this group of screens.

O=C(NC1CC(=O)N(c2ccc(Cl)cc2)C1)c1ccc(S(=O)(=O)N2CCCC2)cc1 (stereo not given)	none (no result: SARS PLpro yeast, Marburg entry inh, HCV inhibitor)
CCC(=O)Nc1nnc(S(=O)(=O)N(C)Cc2ccc(Cl)cc2)s1	HCMV inh inconclusive (no result: SARS PLpro yeast, Marburg entry inh, HCV inhibitor)
COCCN(C(=O)COC(=O)/C=C/c1ccco1)c1c(N)n(Cc2ccccc2)c(=O)[nH]c1=O	none
CC(=O)c1cccc(NC(=O)c2nc3ccccc3nc2N2CCCCC2)c1	none (no result: SARS PLpro yeast, Marburg entry inh, HCV inhibitor)
Cc1ccc(C(=O)C2CCN(CC(=O)Nc3ccccc3C)CC2)cc1	Marburg entry inh inconclusive, HCMV inh -63, HCV inhibitor inconclusive (no result: LASV entry inh)
O=C(Cn1c(=O)n(-c2ccc(Cl)cc2)c(=O)c2sc3ccccc3c21)NC1CCCCC1	none (no result: SARS PLpro yeast, HCV inhibitor)
COc1ccc2[nH]c3nc(SCC(=O)NNC(=O)c4ccc(OC)c(OC)c4)nnc3c2c1	FMDV antiviral 7.1µM
COc1cc(SC)ccc1C(=O)OCC(=O)N1CC(=O)Nc2ccccc21	HCV inhibitor 10µM
O=Nc1ccc(O)c2ncccc12	HCMV inh -98, HCV inhibitor inconclusive, FMDV antiviral inconclusive (no result: Marburg entry inh, LASV entry inh)
COc1ccccc1Nc1ncnc2sccc12	none (no result: Marburg entry inh, LASV entry inh)
Cc1cc(C)c2oc(C(=O)Nc3c(C(=O)c4ccccc4)oc4ccccc34)cc(=O)c2c1	none (no result: SARS PLpro yeast, HCV inhibitor)
O=C(O)C(c1ccccc1)N1C(=O)/C(=C/c2cccs2)SC1=S (stereo not given)	HCMV inh inconclusive
Cc1cc(C)cc(OC(=O)c2snnc2C)c1	none (no result: SARS PLpro yeast, HCV inhibitor)
COC(/C(C)=C/C=C/C(C)=C/c1coc(C)n1)C(C)C1CC(O)C2(C)OC2C=CC(C)C2CC(CC(=O)O2)CC2OC2C(=O)O1 (stereo not given)	HCMV inh -80 (no result: SARS PLpro yeast)
COc1ccc(-c2n[nH]c3c2C(c2ccc(OC)c(OC)c2)N(c2ccccc2)C3=O)cc1 (stereo not given)	Marburg entry inh 7.3µM, FMDV antiviral inconclusive, LASV entry inh inconclusive
COc1cc(CCC(=O)NCc2ccc3c(c2)CCN3C(=O)c2cccc(C)c2)cc(OC)c1OC	none (no result: SARS PLpro yeast, Marburg entry inh, HCV inhibitor)
COc1ccc(NC(=O)N2c3ccc(OC)cc3[C@@H](NC(=O)c3ccc(C)s3)[C@H](C)[C@H]2c2ccccc2)cc1	none (no result: SARS PLpro yeast, Marburg entry inh, HCV inhibitor, FMDV antiviral, LASV entry inh)
Cc1ccc(NC(=O)c2ccc(NCCN)c([N+](=O)[O-])c2)cc1Cl	Marburg entry inh inconclusive, HCMV inh -82, HCV inhibitor 14µM
Cc1nn(-c2ccccc2)c(Cl)c1C(=O)NNC(=O)c1ccccc1O	HCV inhibitor 10µM (no result: Marburg entry inh, LASV entry inh)
CCOc1ccc(NC(=O)NC23CC4CC(CC(C4)C2)C3)cc1	Marburg entry inh inconclusive, LASV entry inh 11µM
COc1ccccc1/C=C/C(=O)N1CCOCC1	HCMV inh -72, LASV entry inh inconclusive
O=C(Nc1cccc(N2CCC(NCc3cnn(-c4ccccc4)n3)CC2)c1)c1cccnc1	none (no result: SARS PLpro yeast, Marburg entry inh, HCMV inh, HCV inhibitor, LASV entry inh)
CCn1c(C(=O)NCc2ccccc2)cc2sc(Cl)cc21	none (no result: SARS PLpro yeast, HCV inhibitor, LASV entry inh)
COc1cc(C2CC(=O)c3c([nH]c(C(=O)OC4CCCCC4)c3C)C2)cc(OC)c1OC (stereo not given)	FMDV antiviral 11.2µM, LASV entry inh 6.31µM (no result: SARS PLpro yeast, Marburg entry inh, HCV inhibitor)
Cc1[nH]c2ccccc2c1/C=N/NC(=O)c1cccc([N+](=O)[O-])c1	HCMV inh -61
Cc1nc2ccccc2n1-c1nc(-c2ccco2)cc(C(F)(F)F)n1	Marburg entry inh inconclusive, HCMV inh -104, HCV inhibitor 3.2µM, LASV entry inh inconclusive
COc1ccc(OCc2cc(C(=O)NCCN3CCCc4ccccc43)no2)c(Cl)c1	HCV inhibitor 11µM, LASV entry inh inconclusive
CC(C)Oc1ccc(C(=O)NC2CCCCC2)cc1	none
O=C(CN1CCN(Cc2ccc(F)cc2)CC1)NCCc1ccccc1	HCMV inh -81, LASV entry inh inconclusive
CC1=CC[C@@H](COc2ccccc2)O[C@@]2(C1)C(=O)N(Cc1ccc(Br)cc1)c1ccccc12	none (no result: SARS PLpro yeast, HCMV inh, HCV inhibitor, FMDV antiviral, LASV entry inh)
CN(C)S(=O)(=O)c1ccc(C(=O)Nc2nc(-c3cccs3)cs2)cc1	HCMV inh -81, HCV inhibitor 10µM, FMDV antiviral inconclusive (no result: Marburg entry inh, LASV entry inh)
COc1cc(Br)cc(/C=N/NC(=O)Cc2ccc(C(F)(F)F)cc2[N+](=O)[O-])c1O	Marburg entry inh inconclusive, HCMV inh -102, HCV inhibitor inconclusive, LASV entry inh inconclusive
COc1ccc(C2=Nc3ccccc3NC(=O)C2N(C(=O)c2cnc(C)cn2)c2ccc(N3CCOCC3)cc2)cc1 (stereo not given)	none (no result: SARS PLpro yeast, Marburg entry inh, HCV inhibitor, LASV entry inh)
COc1cc2ncn(-c3cc(OCCc4ccccc4)c(C(N)=O)s3)c2cc1OC	LASV entry inh 17.7µM (no result: SARS PLpro yeast, Marburg entry inh, HCMV inh, HCV inhibitor, FMDV antiviral)
Cn1nc(C(=O)Nc2cc(Cl)ccc2N2CCCC2)c2ccccc2c1=O	Marburg entry inh inconclusive, HCV inhibitor inconclusive, LASV entry inh inconclusive
